Molecules are shown by their SMILES. Several values for one entry are separate records, joined by “and”; a condition that tells them apart may be missing. Equal values may be shown once. In all, about 330,000 compounds went through this assay and about 700 (0.21%) were called active. This is one part of a sample in which actives are shown more often than they occur.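 Rule for the calls: active = OD600 absorbance below the run mean of sample wells minus 3.6 SD, in any replicate (cut at about 0.56 in these data); inactive = the rest.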 Some compounds were tested as several samples or in several runs, with calls that do not always agree.

The test can be described thus: antibacterial activity against Escherichia coli – OD600, primary screen (AID 1053175). The note with it: Escherichia coli growth, OD600, 23 h; stronger effect = lower value.
Regarding `C=CCSc1nsc(NC(=O)Nc2cccc(C(C)=O)c2)n1`, the OD600 absorbance is 0.61 (inactive).

As for `Cc1cccc(NC(=S)Nc2ccc(Cl)c(Cl)c2)c1`, the OD600 absorbance is 0.495 (active).

Regarding `COc1cccc(C=NNC(=O)CSc2cccc3cccnc23)c1`, the OD600 absorbance was 0.635 (inactive).

Consider `CCc1c(Nc2ccccc2Cl)nc(N)[nH]c1=O`, for which the OD600 absorbance was 0.475 (active).

In the case of `COc1cc(C=Nn2cnnc2)ccc1OCCOc1ccccc1`, the OD600 absorbance was 0.782 (inactive).

As to `C=C[C@]1(C)CC(OC(=O)CSCCN(CC)CC)[C@]2(C)C(C)CC[C@]3(CCC(=O)C32)C(C)C1O` (stereo not given in full), the OD600 absorbance is 0.499 (inactive) and 0.432 (active).

Regarding `O=C(O)COc1ccc(C=NNC(=O)c2cccc3ccccc23)cc1`, the OD600 absorbance is 0.692 (inactive).

Take `CC(NC(=O)COc1ccc(C=NNC(=O)C(=O)Nc2ccccc2Br)cc1)c1ccccc1` (stereo not given): the OD600 absorbance was 0.788 (inactive).

Regarding `O=C(Nc1ccc(C(=O)N2CCOCC2)cc1)Nc1cccc(C(F)(F)F)c1`, the OD600 absorbance is 0.664 (inactive).

On to `CC1CN(C(=S)Nc2ccccc2F)CC(C)O1` (stereo not given), for which the OD600 absorbance was 0.662 (inactive).

On to `Cc1ccc(NCC(=O)NN=Cc2ccc([N+](=O)[O-])o2)cc1`, for which the OD600 absorbance is 0.564 (inactive).

Take `COc1ccc(C(=O)NN=Cc2ccc(OC)c(CN3CCCc4ccccc43)c2)cc1`: the OD600 absorbance was 0.733 (inactive).

For the compound `CC(NC(=O)C(=O)NN=Cc1ccc(Cl)cc1)c1ccccc1` (stereo not given), the OD600 absorbance was 0.673 (inactive).

As to `O=[N+]([O-])c1cccc(C=NN2CCN(c3ccccn3)CC2)c1`, the OD600 absorbance is 0.693 (inactive).

With `C=CCN1c2ccccc2[C@]23CC(C(=O)OC)N(C(=O)c4cc(C)oc4C)C2=NC(C(=O)OC)=C(C(=O)OC)C13` (stereo not given in full), the OD600 absorbance was 0.651 (inactive).

With `O=C(O)c1cc2c(o1)CCCC2=NO`, the OD600 absorbance was 0.711 (inactive).

As for `O=C1CCCC(=NNC(=O)c2cc(NS(=O)(=O)c3cccs3)cc(NS(=O)(=O)c3cccs3)c2)C1`, the OD600 absorbance was 0.669 (inactive).

As to `C=Cc1ccc(C2=CC(=O)CC(c3ccc(OC)cc3)C2)cc1` (stereo not given), the OD600 absorbance is 0.663 (inactive).

Take `Cc1occc1C(=O)NN=Cc1cccc2ccccc12`: the OD600 absorbance was 0.677 (inactive).

As for `Cc1ccc(C2=[N+]([O-])C3(CCCCCC3=NNC(N)=S)N(O)C2(C)C)o1` (stereo not given), the OD600 absorbance was 0.771 (inactive).

On to `CCOC1OC(C(=O)NCc2nc3ccccc3[nH]2)=CC(c2cn(C(C)=O)c3ccccc23)C1CCCO` (stereo not given), for which the OD600 absorbance was 0.677 (inactive) and 0.601 (inactive).

`CCSc1nsc(NC(=O)Nc2cccc(C(C)=O)c2)n1`: the OD600 absorbance was 0.575 (inactive).

On to `CCOC(=O)C1C2COc3cc(OC)ccc3C2N2C(=O)CN(Cc3ccc(C)cc3)C(=O)[C@@]12C` (stereo not given in full), for which the OD600 absorbance is 0.699 (inactive).

Take `O=C(Nc1ccccc1C(=O)NN=Cc1ccncc1)c1ccccc1`: the OD600 absorbance was 0.706 (inactive).

In the case of `Cc1nn(-c2ccccc2)c(C)c1C=NNC(=O)c1cc(-c2cccs2)[nH]n1`, the OD600 absorbance was 0.602 (inactive).

Take `O=C(Nc1cc(Cl)cc(Cl)c1)C(NCCCO)c1ccccc1` (stereo not given): the OD600 absorbance was 0.697 (inactive).

As for `CC(C)CC(CSc1ccccc1)N1CCN(C)CCC1=O` (stereo not given), the OD600 absorbance was 0.708 (inactive).

On to `CC(=NNC(=O)c1c[nH]c2ccccc12)c1ccccn1`, for which the OD600 absorbance is 0.586 (inactive).

Regarding `COC(=O)Oc1ccc(C=NNC(=O)CN(c2ccccc2Br)S(C)(=O)=O)cc1OC`, the OD600 absorbance was 0.67 (inactive).

On to `COC(=O)NN=Cc1c[nH]c2ccccc12`, for which the OD600 absorbance is 0.738 (inactive).

On to `O=C(CC=NOCc1ccc([N+](=O)[O-])cc1)Nc1ccc(Br)cc1`, for which the OD600 absorbance is 0.631 (inactive).

Regarding `CCNC1CC(C)S(=O)(=O)c2sc(S(N)(=O)=O)cc21` (stereo not given), the OD600 absorbance is 0.681 (inactive).

`COc1ccc(C)cc1NC(=O)CCC(=O)Nc1nnc(C(F)(F)F)s1`: the OD600 absorbance was 0.73 (inactive).

On to `Cc1ccc(CN2CCN(CC(=O)NN=Cc3ccc(C)o3)CC2)cc1`, for which the OD600 absorbance is 0.613 (inactive).

Regarding `COc1cc(C(C)=NNC(=O)c2cccc(S(=O)(=O)N3CCCC3)c2)cc(OC)c1OC`, the OD600 absorbance was 0.705 (inactive).

Turning to `CCCCCCn1cc(C(=O)O)c(=O)c2cc(F)c(N3CCCCC3)cc21`, the OD600 absorbance is 0.628 (inactive).

Take `COC(=O)C1=C(C)N(Cc2ccco2)C(=O)NC1c1cccc(C(F)(F)F)c1` (stereo not given): the OD600 absorbance was 0.7 (inactive).

`C/[N+]([O-])=C\c1ccc([N+](=O)[O-])o1`: the OD600 absorbance was 0.0665 (active).

Consider `Cc1cccc(NC(=S)NC23CN4CN(CN(C4)C2)C3)c1`, for which the OD600 absorbance is 0.691 (inactive).

`CCN(CC)C(=O)c1[nH]cnc1C(=O)NC(Cc1ccccc1)C(=O)OC(C)(C)C` (stereo not given): the OD600 absorbance was 0.689 (inactive).

Turning to `CCc1ccc(-c2nn(-c3ccccc3)cc2CSC(=N)N)cc1`, the OD600 absorbance is 0.201 (active).

With `CCCC(CNC(CNC)C(C)O)NCCc1ccc(OC)cc1` (stereo not given), the OD600 absorbance is 0.679 (inactive).

On to `O=C(NN=C/C(Br)=C\c1ccccc1)c1n[nH]c2c1CCC2`, for which the OD600 absorbance is 0.619 (inactive).

As for `CC(=NNC(=O)c1cccc(S(=O)(=O)N2CCCC2)c1)c1ccco1`, the OD600 absorbance is 0.651 (inactive).

On to `CCNC(=S)N1CCN(C(=O)c2ccco2)CC1`, for which the OD600 absorbance was 0.73 (inactive).

As to `COc1ccc(C=NNC(=O)c2ccccc2[N+](=O)[O-])cc1CN1CCc2cc(OC)c(OC)cc2C1C` (stereo not given), the OD600 absorbance was 0.712 (inactive).

In the case of `COC(=O)c1cccc(C23CC4(C2)C(CN(CC2CCCCC2)C4c2ccccc2)C3c2ccccc2)c1` (stereo not given), the OD600 absorbance is 0.699 (inactive).

Turning to `COc1cc(NS(=O)(=O)c2ccc(NC(=O)c3ccc([N+](=O)[O-])cc3)cc2)ncn1`, the OD600 absorbance is 0.659 (inactive).

As to `Cc1[nH]c2ccccc2c1C=NNC(=S)NC(C)C`, the OD600 absorbance was 0.649 (inactive).

Consider `Cc1ccc(-c2nn(-c3ccccc3)cc2C(=O)NC2CCC(O)CC2)cc1` (stereo not given), for which the OD600 absorbance was 0.658 (inactive).

For the compound `Oc1c(CN2CCN(c3ccc(F)cc3)CC2)cc(Cl)c2cccnc12`, the OD600 absorbance was 0.332 (active).

For `CC(C)(C)c1[nH]c2ccccc2c1C=NO`, the OD600 absorbance was 0.683 (inactive).

For the compound `COc1ccc(C(=O)ON=C2CCS(=O)(=O)c3sccc32)cc1`, the OD600 absorbance was 0.66 (inactive).

Turning to `CC=C(C)C(=O)NCCN1C2=NCC(C)N2CC1Cc1ccc(O)cc1` (stereo not given), the OD600 absorbance was 0.694 (inactive).

For the compound `COc1ccc(CN2C(CC(=O)O)c3ccccc3S2(=O)=O)cc1` (stereo not given), the OD600 absorbance is 0.676 (inactive).

As for `CCCN1CCn2c3c(c4cc(Br)ccc42)CCCC31` (stereo not given), the OD600 absorbance was 0.655 (inactive).

For the compound `COc1ccc(OC)c(C=Nn2c(-c3n[nH]c4c3CCC4)n[nH]c2=S)c1`, the OD600 absorbance is 0.697 (inactive).

With `O=C(Nc1cccc(O)c1)c1ccc(C(=O)c2ccccc2)o1`, the OD600 absorbance is 0.71 (inactive).

On to `COc1cc(C(=O)ON=C2C=CC(=O)C=C2C)cc(OC)c1OC`, for which the OD600 absorbance was 0.685 (inactive).

On to `COc1cc(C=NNC(=O)c2ccc3c(c2)OCCO3)cc(Br)c1O`, for which the OD600 absorbance was 0.712 (inactive).

On to `C[C@]12C(=O)N(c3cccc(F)c3)C(=O)N1C1c3ccccc3OCC1C2c1ccccc1` (stereo not given in full), for which the OD600 absorbance is 0.707 (inactive) and 0.703 (inactive).

With `CCOc1ccccc1C(=O)NN=Cc1coc2ccc(Cl)cc2c1=O`, the OD600 absorbance is 0.656 (inactive).

On to `C#CCOc1ccc(C=NNC(=O)c2cccnc2)cc1OCC`, for which the OD600 absorbance is 0.679 (inactive).

Consider `CC(=O)NC(=S)Nc1ccc(NC(=S)NC(=O)c2ccc([N+](=O)[O-])cc2)cc1`, for which the OD600 absorbance is 0.699 (inactive).

Take `Cc1c(CN2CCC(CO)(CCOc3ccccc3)CC2)[nH]c2ccc(Cl)cc12`: the OD600 absorbance is 0.527 (active).

`CC(C)=CCC[C@](C)(OC1OC(COC2OCC(O)C(O)C2O)C(O)C(O)C1O)C1CC[C@]2(C)C1C(O)CC1[C@@]3(C)CCC(OC4OC(CO)C(O)C(O)C4O)C(C)(C)C3CC[C@]12C` (stereo not given in full): the OD600 absorbance was 0.621 (inactive).

Take `CCOC(=O)C1C2COc3ccccc3C2N2C(=O)N(c3cccc(Cl)c3)C(=O)[C@@]12C` (stereo not given in full): the OD600 absorbance is 0.65 (inactive) and 0.728 (inactive).

For the compound `FC(F)(F)c1cccc(NC(=S)Nc2cccc(Cl)c2)c1`, the OD600 absorbance is 0.501 (active).

In the case of `O=C(Nc1nnc(COc2ccccc2)s1)Nc1ccccc1F`, the OD600 absorbance is 0.649 (inactive).

Consider `S=c1[nH]nc(-c2ccncc2)n1N=Cc1ccccc1`, for which the OD600 absorbance was 0.705 (inactive).

Regarding `CC(C)(C)C(=O)C=c1[nH]c(=O)c(=Cc2ccccc2F)s1`, the OD600 absorbance was 0.718 (inactive).

On to `Cc1ccc(NC(=O)C=NOCC(=O)NCc2ccccc2Cl)cc1`, for which the OD600 absorbance was 0.705 (inactive).

Turning to `O=C(NCc1ccccc1)C1=CC(c2ccccc2)CC(OCCCCO)O1` (stereo not given), the OD600 absorbance is 0.622 (inactive).

On to `CCn1cc(C(=O)NCCC(=O)NCCO)c(=O)c2cc3c(cc21)OCO3`, for which the OD600 absorbance was 0.65 (inactive).

Take `Cc1cccc(C(=O)OCC(=O)NC(C)C2CC3CCC2C3)c1O` (stereo not given): the OD600 absorbance is 0.676 (inactive).

In the case of `CS(=O)(=O)N(CC(=O)Nc1ccc(Cl)c(Cl)c1)C1CCCCC1`, the OD600 absorbance was 0.703 (inactive).

As to `CN1CCN(CCC(=O)NN=Cc2cc([N+](=O)[O-])ccc2O)CC1`, the OD600 absorbance is 0.633 (inactive).

For the compound `CC(=NNC(=O)c1ccc(F)cc1)c1ccccn1`, the OD600 absorbance is 0.506 (active).

On to `O=C(NN=Cc1ccc(O)cc1)c1ccc(COc2cc(Cl)ccc2Cl)o1`, for which the OD600 absorbance was 0.778 (inactive).

Consider `Cc1ccc(C)c(-c2cc(C(=O)NN=Cc3cccnc3)c3ccccc3n2)c1`, for which the OD600 absorbance is 0.67 (inactive).

On to `CN1C(=O)C2C(C=Cc3ccccc3)N3C(=O)CN(Cc4ccc(-c5ccccc5)cc4)C(=O)[C@@]3(Cc3ccccc3)C2C1=O` (stereo not given in full), for which the OD600 absorbance was 0.678 (inactive).

For `O=C(NN=Cc1cccn1-c1cccc(C(=O)O)c1)Nc1ccccc1`, the OD600 absorbance was 0.627 (inactive).

As for `O=C(NNC(=O)C1CCCC1)c1ccc(F)cc1`, the OD600 absorbance was 0.706 (inactive).

As to `O=C(CCNc1n[nH]c(=O)[nH]c1=O)NN=Cc1ccc(Cl)cc1`, the OD600 absorbance is 0.691 (inactive).

Consider `COc1ccc(C(=O)NN=C(c2ccccc2)c2ccccn2)cc1`, for which the OD600 absorbance is 0.68 (inactive).

Regarding `CCOc1ccc(Br)cc1C(=O)NN=Cc1c[nH]c2ccccc12`, the OD600 absorbance is 0.686 (inactive).

As to `CC(NCC(=O)Nc1cc(Cl)cc(Cl)c1)c1ccccc1` (stereo not given), the OD600 absorbance is 0.522 (active).

Take `CCn1c(C)nc2cc(C(=O)NN=C(C)c3ccc(N4CCOCC4)cc3)ccc21`: the OD600 absorbance is 0.666 (inactive).

Turning to `CCOC(=O)C1(CCOc2ccccc2)CCN(Cc2cc(OC)c(O)cc2Cl)CC1`, the OD600 absorbance is 0.602 (inactive).

On to `S=C(Nc1cccc(Cl)c1)Nc1ccc2c(c1)OCCO2`, for which the OD600 absorbance is 0.613 (inactive).

Source of the values: PubChem BioAssay AID1053175 (ICCB-Longwood Screening Facility, Harvard Medical School, 2014).
